# A selection: hits, their analogues and other compounds. The true share with any hit is near 3.5%.
# TEAD-YAP block: TEAD-YAP interaction inhibition; HEK-TIYL cells, TEAD-Gal4/YAP UAS-luciferase luminescence; inhibition, % at 9.12 µM; 640,000 compounds, 1.4% hits; in the data active = inhibition above about 32%;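 also: 0% = median of test compound wells and 100% = reference inhibitor wells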
# FBW7 activator: activators of human E3 ligase FBW7 | Q969H0 | AlphaScreen FBW7–phospho-cyclin E peptide binding, activator screen | normalized activity (activation), % at 26.1 µM | 650,000 compounds, 0.13% hits | AID 1259310; in the data active = normalized activity above about 1.9%;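 also: purified mutant Fbw7 with reduced substrate affinity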
# MITF primary: human MITF inhibition, primary screen; inhibition, % at 2.6 µM; AID 1259374; AlphaScreen MITF homodimerization, bead proximity signal; 650,000 compounds, 0.91% hits; O75030; in the data active = inhibition above about 50%;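 also: 0% = vehicle wells with protein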
# Target sequence (O75030 whole entry, looked up): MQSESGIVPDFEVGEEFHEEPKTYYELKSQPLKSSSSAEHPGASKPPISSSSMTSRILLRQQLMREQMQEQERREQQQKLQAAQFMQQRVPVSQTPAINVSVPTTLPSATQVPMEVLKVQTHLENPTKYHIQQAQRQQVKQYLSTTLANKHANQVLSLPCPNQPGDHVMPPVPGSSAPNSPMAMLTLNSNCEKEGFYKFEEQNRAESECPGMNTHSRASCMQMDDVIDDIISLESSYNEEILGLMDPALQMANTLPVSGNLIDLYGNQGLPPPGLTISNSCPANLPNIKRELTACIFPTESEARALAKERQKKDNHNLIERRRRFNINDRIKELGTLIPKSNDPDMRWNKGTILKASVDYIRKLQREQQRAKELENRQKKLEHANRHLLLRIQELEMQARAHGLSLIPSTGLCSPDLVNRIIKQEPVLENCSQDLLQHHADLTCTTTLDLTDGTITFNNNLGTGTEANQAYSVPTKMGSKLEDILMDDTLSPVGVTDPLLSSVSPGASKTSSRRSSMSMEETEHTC
# GPR151 ag: activates the human receptor GPR151; Q8TDV0; PathHunter beta-arrestin GPR151 cells, luminescence; activation, % at 11.2 µM; 650,000 compounds, 1% hits; AID 1508602; in the data active = activation above about 4.9%;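 also: 0% = median of compound wells and 100% = cells with positive control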
# MITF inh conf: human MITF inhibition, confirmation; AlphaScreen MITF homodimerization, biotin/His-MITF beads; inhibition, % at 2.6 µM; AID 1259372; shares compounds with MITF primary; 4,700 compounds, 16% hits;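 active = inhibition above a cutoff derived from the DMSO control wells, cut at about 28% in these data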;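 also: 0% = MITF dimer wells with DMSO only; inhibitors lower the bead chemiluminescence by keeping MITF from dimerizing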
# AlphaScreen DR: counter-screen: compounds optically interfering with AlphaScreen. shares compounds with MITF primary. AlphaScreen optical interference counterscreen, cell-free. IC50, µM. 480 compounds, 6% hits. AID 1259373; call rule not given here
# AS interf ctr: optically interferes with AlphaScreen signal | shares compounds with MITF primary | LysRS AlphaScreen counterscreen, signal interference, triplicate | inhibition, % at 2.6 µM | 4,700 compounds, 7.6% hits | AID 1259376;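 active = inhibition above a cutoff derived from the DMSO control wells, cut at about 30% in these data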
# * = called active by the depositor; i = inactive; nt = no result given.
SMILES,TEAD-YAP block,FBW7 activator,MITF primary,GPR151 ag,MITF inh conf,AS interf ctr,others
COc1ccc(C(=O)Nc2cc(C(=O)N(C)Cc3ccccc3)ccc2N2CC3CC(C2)c2cccc(=O)n2C3)cc1 (configuration not stated),-5.3,0.3,86.8*,-0.6,13.4,-6.5,
OCCN1CCN(c2cc(-c3ccccc3)c3ccccc3n2)CC1,1.7,0.0,76.0*,-1.4,5.6,10.5,
CC(C)(C)c1ccc(-c2[nH]ncc2-c2ccncc2)cc1,16.0,0.0,7.6,0.7,nt,nt,
CCOc1ccc(-n2nc(C(=O)Nc3cccc(OC)c3)c3ccccc3c2=O)cc1,11.9,0.2,-0.6,-0.4,nt,nt,
COc1ccc2cc(C3CC(c4ccc(Cl)cc4)=NN3C(=O)c3ccccc3)c(Cl)nc2c1 (configuration not stated),5.9,-0.1,1.8,0.1,nt,nt,
CCOC(=O)C1=C(C)N=c2s/c(=C/c3cc(Br)c(N(C)C)o3)c(=O)n2C1c1ccc(Cl)cc1 (configuration not stated),-4.7,0.0,3.5,-0.3,nt,nt,
N#CC1=c2/c(=C/c3ccco3)c(N)c(C#N)n2C(=O)C(c2ccco2)S1 (configuration not stated),13.3,-0.3,68.0*,0.1,47.3*,27.2,AlphaScreen DR=i
CC(=O)Nc1ccc(OCc2ccc(C(C)=O)cc2)cc1,-4.2,-0.2,-4.7,-0.3,nt,nt,
Cc1cc(Cl)cc(C)c1OCCOCCNC(C)(C)C,2.9,0.0,66.7*,0.4,-10.9,-9.2,
CNS(=O)(=O)c1cc(O)c2c(S(=O)(=O)O)cc(S(=O)(=O)NC)cc2c1,-4.9,0.2,11.7,-0.9,nt,nt,
CCS(=O)(=O)N1CCN(Cc2cc(OC)c(OC)c(OC)c2)CC1,4.3,0.0,51.8*,1.8,7.0,14.0,
COc1cc(CN2CCN(c3ccccc3F)CC2)c([N+](=O)[O-])cc1OC,-2.5,0.1,64.3*,-0.4,12.0,6.0,
COc1ccc(OC)c(CN2CCCC(C(=O)N3CCCCC3)C2)c1 (configuration not stated),0.3,-0.1,77.9*,-0.3,-15.0,-3.2,
Cc1cc(C)cc(-n2c(SCC(=O)Nc3nccs3)nnc2-c2cccnc2)c1,-13.3,-0.1,57.5*,0.7,2.3,14.7,
COc1cccc(-n2c(SCC(=O)Nc3nccs3)nnc2-c2cccnc2)c1,-3.1,0.0,3.6,-0.6,nt,nt,
CN1CCN(CC(=O)NCc2ccc3c(c2)OCO3)CC1,10.1,0.0,83.3*,-0.4,6.0,17.8,
Cn1c(-c2ccc(-c3ccccc3)cc2)cnc1NCc1cccnc1,-43.8,0.7,62.9*,0.1,-13.4,-3.0,
Cc1cc(Br)ccc1OCCOCCNC(C)(C)C,5.5,0.0,62.9*,-1.6,4.3,-0.6,
Cc1[nH][nH]c(=O)c1C(c1ccccc1OCc1ccc(Br)cc1)c1c(C)[nH][nH]c1=O,-11.4,-0.8,66.2*,-0.3,45.9*,6.7,
O=C(Nc1cc2ccccc2cc1NC(=O)c1ccccc1Cl)c1ccccc1Cl,-62.3,0.0,5.3,0.2,nt,nt,
CCCN(CCC)c1ncnc2c1cnn2-c1ccc(Cl)cc1,6.8,0.4,4.8,1.7,nt,nt,
CCOC(=O)C1CCN(Cc2ccc(O)c3ncccc23)CC1,55.3*,-1.9,71.8*,0.0,113.5*,100.3*,
c1cc2c(cc1CN1CCN(Cc3ccc4c(c3)OCO4)CC1)OCO2,1.8,0.1,69.5*,1.7,-0.7,3.2,
COCCNC(=O)/C(C#N)=C1\C=C(c2ccc(OC)cc2)Oc2ccc(C)cc21,-7.8,0.1,1.8,-1.7,nt,nt,
COC(=O)/C=C1\S/C(=N\N=C\c2ccc(Cl)cc2)NC1=O,6.3,0.1,12.4,-1.1,nt,nt,
SMILES,TEAD-YAP block,FBW7 activator,MITF primary,GPR151 ag,MITF inh conf,AS interf ctr,others
Cc1ccc2c(c1)CN(CCNC(=O)CCc1ccco1)CC(C)O2 (configuration not stated),-0.2,0.0,12.9,0.7,nt,nt,
O=C(N/C(=C\c1ccco1)C(=O)N1CCCCC1)c1ccccc1,-2.3,0.0,2.1,-0.1,nt,nt,
Cc1cc(NC(=O)C(C)NC2CCCC2)no1 (configuration not stated),-3.1,0.1,52.4*,0.4,-1.8,7.0,
COc1cccc(CN2CCN(C3CCC(C)CC3)CC2)c1 (configuration not stated),-8.2,-0.1,70.4*,0.3,-4.5,-1.9,
O=C(O)/C=C/C(=O)Nc1ccc(Sc2ccc([N+](=O)[O-])cc2)cc1,-7.3,-0.1,0.1,3.3,nt,nt,
O=C(N/C(=C/c1cccc([N+](=O)[O-])c1)C(=O)N1CCCCCC1)c1ccco1,-5.1,0.8,7.3,2.8,nt,nt,
COCCCNCCCOc1ccc(C(C)(C)c2ccccc2)cc1,4.8,-0.1,76.2*,0.2,2.1,4.9,
